Drawing on ChEMBL document CHEMBL3988442, “University of Dundee, Small-Polar-MMV Screening Library” (2021), this text covers Percent Effect for eleven molecules.

The structures appear in SMILES notation. For some of these results: Measured potencies and affinities stand elsewhere.

Common to all, as to design: scale not given: direction of the effect not stated beside the values
The target in experiment [1] is Protein translocase subunit SecA (Escherichia coli (strain K12)) (UniProt P10408). The experiment is described as follows: Assay to Identify E. coli SecA ATPase Inhibitors. In kind it is functional. The note with it: 30 µM.
Experiment [2] concerns the target T1, Ubiquitin-activating enzyme e1, putative (Leishmania donovani (strain BPK282A1)) (UniProt E9BSI1).
T1 sequence (whole entry): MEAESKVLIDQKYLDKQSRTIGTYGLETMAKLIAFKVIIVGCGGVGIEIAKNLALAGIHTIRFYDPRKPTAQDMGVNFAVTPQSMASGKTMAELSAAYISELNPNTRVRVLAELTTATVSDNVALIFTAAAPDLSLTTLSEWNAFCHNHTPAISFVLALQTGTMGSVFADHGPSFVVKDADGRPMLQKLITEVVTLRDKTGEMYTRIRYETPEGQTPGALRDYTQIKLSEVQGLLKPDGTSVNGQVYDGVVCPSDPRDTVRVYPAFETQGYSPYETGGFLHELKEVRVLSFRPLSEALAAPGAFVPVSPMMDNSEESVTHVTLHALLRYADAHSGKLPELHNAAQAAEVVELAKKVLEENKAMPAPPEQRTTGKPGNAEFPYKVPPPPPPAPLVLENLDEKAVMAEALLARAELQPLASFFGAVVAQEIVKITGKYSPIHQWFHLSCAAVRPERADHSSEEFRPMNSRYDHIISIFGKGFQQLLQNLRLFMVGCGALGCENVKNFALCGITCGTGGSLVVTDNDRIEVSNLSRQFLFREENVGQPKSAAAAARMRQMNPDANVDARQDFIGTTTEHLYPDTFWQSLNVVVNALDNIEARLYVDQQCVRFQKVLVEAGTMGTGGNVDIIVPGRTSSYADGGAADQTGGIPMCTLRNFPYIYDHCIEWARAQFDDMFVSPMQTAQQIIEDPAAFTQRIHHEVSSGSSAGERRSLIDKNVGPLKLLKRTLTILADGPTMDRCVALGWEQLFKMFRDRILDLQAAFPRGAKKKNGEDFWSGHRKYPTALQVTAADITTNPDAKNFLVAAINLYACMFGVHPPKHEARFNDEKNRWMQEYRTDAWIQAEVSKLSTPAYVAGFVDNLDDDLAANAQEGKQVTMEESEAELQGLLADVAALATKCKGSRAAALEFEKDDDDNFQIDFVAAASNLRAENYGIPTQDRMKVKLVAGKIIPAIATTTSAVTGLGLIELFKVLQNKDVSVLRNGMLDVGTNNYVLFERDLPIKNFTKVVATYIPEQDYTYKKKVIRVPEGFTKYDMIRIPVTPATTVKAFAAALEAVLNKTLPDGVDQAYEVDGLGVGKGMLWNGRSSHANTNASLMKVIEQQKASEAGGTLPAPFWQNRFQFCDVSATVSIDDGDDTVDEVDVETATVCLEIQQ
Description: Leishmania donovani Ubiquitin Activating Enzyme (LdE1). In kind it is functional. The settings on record: 30 µM.

Experiment [3] concerns the target AMP-activated protein kinase, AMPK (Homo sapiens) (UniProt P54646+O43741+P54619+Q9UGJ0+Q9Y478+Q13131+Q9UGI9). Description: AMP-dependent Kinase enzyme assay. An in vitro enzyme assay that detects ADP turnover that is directly proportional to AMPK activity. This uses naive AMPK that is activated during the assay with MK-8722. In kind it is functional. The settings on record: 30 µM.

Experiment [4] concerns the target Sialic acid-binding Ig-like lectin 9 (Homo sapiens) (UniProt Q9Y336). The experiment is described as follows: Hs-Siglec9 ALPHAscreen SOP 20170721. The settings on record: 10 µM. In general terms: Alpha assays give light when donor and acceptor beads are brought close together.
A further experiment deals with Trypanosoma cruzi. Description: Trypanosoma cruzi phosphomannomutase and mannose-1-phosphate guanylyltransferase assay. It counts as functional. The note with it: 10 µM.
Experiment [5] deals with T2, Arginase-2, mitochondrial (Homo sapiens) (UniProt P78540).
T2 sequence (whole entry): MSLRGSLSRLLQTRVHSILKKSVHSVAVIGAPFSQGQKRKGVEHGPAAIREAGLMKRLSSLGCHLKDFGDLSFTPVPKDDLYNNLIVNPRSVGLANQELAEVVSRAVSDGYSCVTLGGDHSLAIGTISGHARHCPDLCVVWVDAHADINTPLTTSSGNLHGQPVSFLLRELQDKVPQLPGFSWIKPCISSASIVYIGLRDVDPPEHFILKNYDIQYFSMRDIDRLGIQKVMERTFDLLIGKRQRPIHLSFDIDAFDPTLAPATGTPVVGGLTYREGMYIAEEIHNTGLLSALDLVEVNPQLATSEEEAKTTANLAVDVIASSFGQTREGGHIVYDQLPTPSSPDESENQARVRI
Description: in vitro enzyme assay to detect the production of urea directly proportional to the activity of Arginase II. Further: in the data most compounds retested in dose-response had high values. It counts as functional. The note with it: 33.3 µM.

Experiment [6] deals with T3, Proteasome subunit beta (Trypanosoma cruzi) (UniProt O96673).
T3 sequence (whole entry): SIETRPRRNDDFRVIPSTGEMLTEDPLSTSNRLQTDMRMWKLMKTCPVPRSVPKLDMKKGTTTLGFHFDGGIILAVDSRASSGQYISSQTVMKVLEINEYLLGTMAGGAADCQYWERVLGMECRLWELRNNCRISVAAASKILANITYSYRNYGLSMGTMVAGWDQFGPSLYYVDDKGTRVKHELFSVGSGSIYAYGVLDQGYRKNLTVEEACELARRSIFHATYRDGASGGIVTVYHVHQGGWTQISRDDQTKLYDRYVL
Description: Trypanosoma cruzi proteasome chymotrypsin-like activity (TcProtChymo) assay. Further: in the data most compounds retested in dose-response had high values. It counts as functional. The settings on record: 9.37 µM.

Another experiment is filed under the species Homo sapiens. The experiment is described as follows: To identify inhibition of the IFN signalling (Jak-Stat) pathway via expression of an eGFP reporter gene under the control of an IFN-stimulated response element (ISRE) containing MxA promoter. In kind it is functional. The note with it: 30 µM. For orientation: Reporter assays use an easily measured gene product as a stand-in for the process of interest.

For experiment [7], the target named is T4, Tyrosyl-tRNA synthetase, putative (Trypanosoma cruzi (strain CL Brener)) (UniProt Q4DSP6).
T4 sequence (whole entry): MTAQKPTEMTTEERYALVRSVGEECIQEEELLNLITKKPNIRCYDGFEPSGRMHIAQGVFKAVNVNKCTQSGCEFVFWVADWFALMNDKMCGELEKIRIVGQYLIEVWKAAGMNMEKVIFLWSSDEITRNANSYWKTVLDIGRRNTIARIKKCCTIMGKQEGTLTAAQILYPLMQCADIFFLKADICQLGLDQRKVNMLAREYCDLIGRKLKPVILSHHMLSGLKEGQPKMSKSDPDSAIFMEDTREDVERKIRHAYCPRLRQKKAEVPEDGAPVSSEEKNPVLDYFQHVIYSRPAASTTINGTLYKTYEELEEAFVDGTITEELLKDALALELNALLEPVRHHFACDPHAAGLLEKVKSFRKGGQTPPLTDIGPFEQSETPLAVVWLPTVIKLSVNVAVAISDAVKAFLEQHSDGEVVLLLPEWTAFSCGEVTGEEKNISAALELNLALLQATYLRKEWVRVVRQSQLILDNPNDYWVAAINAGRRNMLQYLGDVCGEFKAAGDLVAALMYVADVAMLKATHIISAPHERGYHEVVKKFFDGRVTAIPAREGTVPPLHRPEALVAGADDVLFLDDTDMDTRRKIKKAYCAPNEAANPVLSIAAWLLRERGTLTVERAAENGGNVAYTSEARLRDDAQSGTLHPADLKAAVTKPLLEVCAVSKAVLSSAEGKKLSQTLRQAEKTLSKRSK
Description: Trypanosoma cruzi tyrosyl tRNA synthetase (TcYRS) _High Tyrosine SOP. Further: in the data most compounds retested in dose-response had high values. It counts as functional. The settings on record: 30 µM.

Experiment [8] has as its target T4, Tyrosyl-tRNA synthetase, putative (Trypanosoma cruzi (strain CL Brener)). The experiment is described as follows: Trypanosoma cruzi tyrosyl tRNA synthetase (TcYRS) SOP. It counts as functional. The note with it: 30 µM.
The target in experiment [9] is Chromo domain-containing protein 1 (Saccharomyces cerevisiae (strain ATCC 204508 / S288c) (Baker's yeast)) (UniProt P32657). The experiment is described as follows: ScCHD-1 Enzyme Inhibition Assay. Further: in the data most compounds retested in dose-response had high values. It counts as functional. The note with it: 30 µM.
Sequence of Chromo domain-containing protein 1 (Saccharomyces cerevisiae (strain ATCC 204508 / S288c) (Baker's yeast)) (P32657 whole entry, the tested form may be a part): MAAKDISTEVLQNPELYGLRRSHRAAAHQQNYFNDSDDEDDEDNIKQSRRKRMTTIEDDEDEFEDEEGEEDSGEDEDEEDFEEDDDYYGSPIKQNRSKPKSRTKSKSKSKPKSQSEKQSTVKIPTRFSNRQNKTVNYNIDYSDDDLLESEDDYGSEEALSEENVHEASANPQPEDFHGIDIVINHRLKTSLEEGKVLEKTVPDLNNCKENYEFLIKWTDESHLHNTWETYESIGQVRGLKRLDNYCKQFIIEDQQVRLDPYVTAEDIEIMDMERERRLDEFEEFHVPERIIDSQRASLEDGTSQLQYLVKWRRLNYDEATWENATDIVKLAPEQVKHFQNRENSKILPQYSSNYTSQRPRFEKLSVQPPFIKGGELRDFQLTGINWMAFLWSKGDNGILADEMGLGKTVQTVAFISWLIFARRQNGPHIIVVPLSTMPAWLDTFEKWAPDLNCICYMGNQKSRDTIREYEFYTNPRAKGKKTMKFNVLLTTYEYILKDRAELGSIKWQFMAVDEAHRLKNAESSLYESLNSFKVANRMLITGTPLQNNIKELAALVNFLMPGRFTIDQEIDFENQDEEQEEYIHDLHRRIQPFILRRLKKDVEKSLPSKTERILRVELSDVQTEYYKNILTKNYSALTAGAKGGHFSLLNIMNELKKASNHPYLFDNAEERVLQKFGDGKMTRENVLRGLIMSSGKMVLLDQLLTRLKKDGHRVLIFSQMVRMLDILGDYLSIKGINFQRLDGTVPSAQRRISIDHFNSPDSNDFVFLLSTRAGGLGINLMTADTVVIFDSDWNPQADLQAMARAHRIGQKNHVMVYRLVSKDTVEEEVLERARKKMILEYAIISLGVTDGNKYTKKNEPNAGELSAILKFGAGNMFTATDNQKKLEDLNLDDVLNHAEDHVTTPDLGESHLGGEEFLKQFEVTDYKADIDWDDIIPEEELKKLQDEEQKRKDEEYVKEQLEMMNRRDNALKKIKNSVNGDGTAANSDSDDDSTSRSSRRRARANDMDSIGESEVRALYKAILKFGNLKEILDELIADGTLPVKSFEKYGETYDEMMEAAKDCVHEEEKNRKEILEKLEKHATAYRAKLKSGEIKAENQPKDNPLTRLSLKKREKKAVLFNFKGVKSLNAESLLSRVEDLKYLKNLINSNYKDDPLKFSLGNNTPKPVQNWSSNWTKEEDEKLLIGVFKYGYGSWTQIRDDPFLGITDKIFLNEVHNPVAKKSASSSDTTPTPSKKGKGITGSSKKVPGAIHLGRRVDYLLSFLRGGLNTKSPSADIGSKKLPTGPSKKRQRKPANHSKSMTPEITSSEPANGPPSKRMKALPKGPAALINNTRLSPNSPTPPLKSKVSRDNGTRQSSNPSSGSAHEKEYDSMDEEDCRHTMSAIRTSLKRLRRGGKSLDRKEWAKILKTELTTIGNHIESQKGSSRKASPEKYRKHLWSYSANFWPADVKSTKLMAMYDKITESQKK

Sequence of Sialic acid-binding Ig-like lectin 9 (Homo sapiens) (Q9Y336 whole entry): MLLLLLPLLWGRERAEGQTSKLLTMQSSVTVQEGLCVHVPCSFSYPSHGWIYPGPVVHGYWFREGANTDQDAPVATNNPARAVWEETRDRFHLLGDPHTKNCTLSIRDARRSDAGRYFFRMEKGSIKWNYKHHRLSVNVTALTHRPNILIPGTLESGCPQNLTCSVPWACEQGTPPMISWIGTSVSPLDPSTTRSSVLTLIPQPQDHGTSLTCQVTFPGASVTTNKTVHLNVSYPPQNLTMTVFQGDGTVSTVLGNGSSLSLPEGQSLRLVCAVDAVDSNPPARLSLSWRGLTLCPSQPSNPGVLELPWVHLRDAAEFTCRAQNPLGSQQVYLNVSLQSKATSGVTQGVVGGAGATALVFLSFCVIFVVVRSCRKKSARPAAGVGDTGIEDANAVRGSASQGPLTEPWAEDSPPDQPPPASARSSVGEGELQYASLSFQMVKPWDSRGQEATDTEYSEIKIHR
Sequence of Protein translocase subunit SecA (Escherichia coli (strain K12)) (P10408 whole entry): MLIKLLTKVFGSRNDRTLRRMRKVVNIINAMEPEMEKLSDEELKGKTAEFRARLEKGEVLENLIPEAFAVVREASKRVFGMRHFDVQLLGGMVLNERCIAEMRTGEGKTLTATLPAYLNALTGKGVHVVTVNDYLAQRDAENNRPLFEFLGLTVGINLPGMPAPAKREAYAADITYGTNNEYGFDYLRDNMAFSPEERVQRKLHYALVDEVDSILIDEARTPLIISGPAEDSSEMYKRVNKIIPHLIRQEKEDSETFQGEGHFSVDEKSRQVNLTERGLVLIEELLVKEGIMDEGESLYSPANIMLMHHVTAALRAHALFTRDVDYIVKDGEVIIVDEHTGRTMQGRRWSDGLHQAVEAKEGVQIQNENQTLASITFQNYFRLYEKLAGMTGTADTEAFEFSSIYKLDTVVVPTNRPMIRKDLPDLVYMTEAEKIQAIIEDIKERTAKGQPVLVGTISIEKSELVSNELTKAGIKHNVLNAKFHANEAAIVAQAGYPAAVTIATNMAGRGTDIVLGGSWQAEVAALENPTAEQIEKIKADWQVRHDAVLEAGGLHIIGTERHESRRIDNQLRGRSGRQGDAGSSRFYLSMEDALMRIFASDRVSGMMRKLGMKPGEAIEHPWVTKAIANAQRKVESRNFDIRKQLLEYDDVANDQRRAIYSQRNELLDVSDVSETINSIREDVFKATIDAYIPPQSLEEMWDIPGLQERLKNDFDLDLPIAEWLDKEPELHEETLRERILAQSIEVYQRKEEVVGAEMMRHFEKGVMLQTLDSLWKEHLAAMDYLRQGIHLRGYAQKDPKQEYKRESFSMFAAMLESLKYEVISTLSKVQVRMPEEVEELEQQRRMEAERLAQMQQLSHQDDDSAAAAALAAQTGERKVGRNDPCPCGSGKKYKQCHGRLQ

`CC(C)n1cc(CN2CCCN(C(=O)c3nccnc3N)CC2)cn1`: the Percent Effect in experiment [1] is -3.12%; in experiment [2], 13.5%; in [3] it was -6.54%; in [4], -11.2%; with Trypanosoma cruzi, -0.586%; in experiment [5], 5.83%. The Percent Effect in experiment [6] amounted to 17%; in the experiment listed under Homo sapiens, 21.2%; in experiment [7], 8.91%; in [8], 11%; in [9], 5%.

Consider `Cc1noc(C)c1CNCC1CCCN1c1cccnn1` (stereo unspecified), for which the Percent Effect is -6.8% in [1]; -5.2% in experiment [2]; 5.72% in [3]; -3.1% in experiment [4]; -4.02% in the experiment on Trypanosoma cruzi; -3.16% in experiment [5]. Moreover, the Percent Effect in experiment [6] is -2.83%; in the experiment listed under Homo sapiens it was 6.36%; in experiment [7], 1.91%; in [8] it was -2.35%; in experiment [9] it was -1.61%.

Consider `CCc1n[nH]c(C2CN(Cc3nnc(C4CC4)n3C)CCO2)n1` (stereo unspecified), for which the Percent Effect in [1] is 0.518%; in [2], 20.8%; in experiment [3], -9.24%; in [4], -6.88%; in the experiment with Trypanosoma cruzi, -1.08%; in experiment [5] it was 3.16%. Also, the Percent Effect was 12.7% in experiment [6]; 30.4% in the experiment listed under Homo sapiens; 2.86% in [7]; 9.41% in experiment [8]; -17.9% in experiment [9].

Take `CCN(c1ccc(C(=O)N2CCCC2)cc1)S(=O)(=O)CC`: the Percent Effect in experiment [1] was 2.05%; in experiment [2] it was -1.39%; in experiment [3] it was 3.96%; in [4], -5.1%; in the experiment on Trypanosoma cruzi, -0.486%; in [5] it was 1.32%. Further, the Percent Effect in experiment [6] was 2.46%; in the experiment filed under Homo sapiens, -27.1%; in experiment [7], 1.05%; in [8], 0%; in experiment [9], 2.93%.

Take `c1coc(-c2noc(CN3CC(n4cccn4)C3)n2)c1`: the Percent Effect in experiment [1] was -5.48%; in [2], 7.79%; in [3], 3%; in experiment [4] it was -4.91%; with Trypanosoma cruzi it was 0.49%; in [5], 1.05%. The Percent Effect in experiment [6] was 2.18%; in the experiment filed under Homo sapiens, 19.4%; in experiment [7], 3.81%; in experiment [8], 9.41%; in experiment [9], -11.1%.

As to `CC(=O)N1CC(=O)N(c2ccccc2)CC12CCN(Cc1cccs1)C2` (stereo unspecified), the Percent Effect in experiment [1] is -0.462%; in [2], 16%; in experiment [3] it was -5.96%; in experiment [4], 8.98%; with Trypanosoma cruzi it was 2.51%; in experiment [5], -36.4%. Moreover, the Percent Effect was 7.69% in experiment [6]; -11.1% in the experiment listed under Homo sapiens; 5.21% in experiment [7]; 27.5% in experiment [8]; -7.74% in experiment [9].

`CCn1cc(NC(=O)C2CCN(Cc3noc(C(C)C)n3)CC2)cn1`: the Percent Effect in experiment [1] is -2.1%; in [2], 8.86%; in experiment [3], 0.341%; in experiment [4], 3.03%; in the experiment with Trypanosoma cruzi, -1.74%; in [5], -0.645%. Moreover, the Percent Effect in experiment [6] is 10.3%; in the experiment listed under Homo sapiens, 8.77%; in experiment [7] it was 9.38%; in [8] it was 22.8%; in experiment [9] it was -19.2%.

As for `COc1nccc(N2CCN(Cc3ccc(C)cc3)C(=O)C2)c1C#N`, the Percent Effect is -1.96% in [1]; 15.6% in [2]; -4.99% in [3]; 5.78% in experiment [4]; 8.16% with Trypanosoma cruzi; -33.1% in experiment [5]. Besides, the Percent Effect was 13.3% in experiment [6]; -2.81% in the experiment listed under Homo sapiens; 8.6% in [7]; 21% in [8]; 9% in experiment [9].

`CN(C)CC(=O)N1CCCC2(CCC(=O)N(CCc3c[nH]cn3)C2)C1` (stereo unspecified): the Percent Effect in experiment [1] was -1.9%; in [2], 15.6%; in experiment [3] it was -0.193%; in [4], 10.6%; in the experiment with Trypanosoma cruzi it was 1.48%; in experiment [5], -45.5%. Moreover, the Percent Effect in experiment [6] was 11%; in the experiment listed under Homo sapiens, -2.33%; in [7], 9.68%; in [8], 16.1%; in experiment [9], -1.67%.

On to `N#Cc1ccc(CN2CCN(C(=O)C3CCC3)[C@@H]3CS(=O)(=O)C[C@@H]32)cc1`, for which the Percent Effect in [1] was -4.22%; in experiment [2], 5.2%; in [3] it was 3.66%; in experiment [4] it was 3.04%; in the experiment with Trypanosoma cruzi, -5.61%; in experiment [5], -20.7%. Moreover, the Percent Effect in experiment [6] was 8.98%; in the experiment filed under Homo sapiens, 14.4%; in experiment [7], 4.3%; in [8], 8.64%; in experiment [9], -1.71%.

For the molecule `CCCc1n[nH]c(C2CN(C(=O)C3=COCCC3)CCO2)n1` (stereo unspecified), the Percent Effect in experiment [1] is -3.49%; in [2], 2.63%; in experiment [3] it was -0.787%; in [4], 5.25%; with Trypanosoma cruzi, 2.52%; in experiment [5], 1.44%. Besides, the Percent Effect in experiment [6] is -2.96%; in the experiment filed under Homo sapiens it was 2.6%; in experiment [7], 2.46%; in experiment [8], 1.24%; in experiment [9], 10.7%.
